# Laboratory results published in PubChem BioAssay (Tox21).
# Where “and” joins values, the source holds several entries; their conditions need not be identical. Equal values may be shown once. Inconclusive results are not listed. Where a call stands in place of a potency, no number is given. A structure can be active in one record and inactive in another. Calls of active or inactive are those of the source. The call rests on the fitted dose curve; in most records, active means well fitted curve in the direction sought with a large enough effect in the repeat runs; inconclusive means weak or mixed curves; inactive means no such curve, though single readings can be large; an effect the other way counts as inactive or inconclusive.
# Target: Nuclear receptor subfamily 1 group I member 2 (Rattus norvegicus) (UniProt Q9R1A7)
# Experiment: Rat pregnane X receptor (rPXR) activation by small molecules, qHTS assay (AID 1346983); further: nearly all actives have a fitted effect of over 20% in size; further: potency means the concentration at half of the fitted maximal effect
# Details: rPXR luciferase reporter cells, One-Glo luminescence, 24 h; max activation: stronger effect = higher value
# Method in brief: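 Cell-based rPXR luciferase reporter assay, 2,000 cells per well, rested 5hr at 37 C before compound addition in DMSO, then 24 hr at 37 C. One-Glo reagent was added and luminescence read after 30 min at room temperature.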
# Sequence of Nuclear receptor subfamily 1 group I member 2 (Rattus norvegicus) (Q9R1A7 whole entry, looked up): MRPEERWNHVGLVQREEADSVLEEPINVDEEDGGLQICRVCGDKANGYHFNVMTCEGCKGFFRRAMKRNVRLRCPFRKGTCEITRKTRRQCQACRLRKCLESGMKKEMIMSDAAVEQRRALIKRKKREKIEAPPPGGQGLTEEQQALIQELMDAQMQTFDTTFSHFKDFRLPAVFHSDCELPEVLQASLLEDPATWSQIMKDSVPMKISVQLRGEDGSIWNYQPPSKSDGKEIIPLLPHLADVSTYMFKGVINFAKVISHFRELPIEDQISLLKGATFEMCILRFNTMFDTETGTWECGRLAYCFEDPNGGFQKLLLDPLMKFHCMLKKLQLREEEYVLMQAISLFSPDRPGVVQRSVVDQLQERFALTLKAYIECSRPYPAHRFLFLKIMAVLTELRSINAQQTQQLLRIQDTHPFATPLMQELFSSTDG
SMILES,max activation,Potency
O=c1[nH]c(=O)n([C@H]2CCCO2)cc1F,-0.0643% (inactive),–
C=CCNC(N)=S,-2.6% (inactive),–
CC(=O)OCC(=O)[C@@]12N=C(C)O[C@@H]1C[C@H]1[C@@H]3CCC4=CC(=O)C=C[C@]4(C)[C@H]3[C@@H](O)C[C@@]12C,–,15.8 µM (active)
CCCCCC(N)=O,-0.768% (inactive),–
CC[C@H](C)C(=O)O[C@H]1C[C@@H](C)C=C2C=C[C@H](C)[C@H](CC[C@@H]3C[C@@H](O)CC(=O)O3)[C@H]21,–,12.6 µM (active)
C#CCN(C)Cc1ccccc1,-0.422% (inactive),–
O=C(O)c1cc(O)c(O)c(O)c1,-1.49% (inactive),–
OC[C@H]1O[C@@](CO)(O[C@H]2O[C@H](CO)[C@@H](O)[C@H](O)[C@H]2O)[C@@H](O)[C@@H]1O,0.408% (inactive),–
O=c1[nH]c(=O)n([C@H]2C[C@H](O)[C@@H](CO)O2)cc1Br,–,4.47 µM (active)
CC(c1cc2ccccc2s1)N(O)C(N)=O (stereo not given),1.87% (inactive),–

# Target: Nuclear receptor subfamily 1 group I member 2 (Homo sapiens) (UniProt O75469)
# Experiment: Human pregnane X receptor (PXR) activation by small molecules, qHTS assay (AID 1346985); further: nearly all actives have a fitted effect of over 40% in size
# Details: DPX-2 HepG2 CYP3A4-luciferase, 24 h; series mostly up to 38.3 µM
# Method in brief: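 DPX-2 cells (HepG2 co-transfected with a PXR response element and a CYP3A4-promoter luciferase construct) were seeded at 2,000 per well, rested 5 hr at 37C, then exposed to DMSO-dissolved compounds for 24 hr. Activation was read as luciferase luminescence.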
row,SMILES,Potency
1,O=c1[nH]c(=O)n([C@H]2CCCO2)cc1F,inactive
2,C=CCNC(N)=S,inactive
3,CC(=O)OCC(=O)[C@@]12N=C(C)O[C@@H]1C[C@H]1[C@@H]3CCC4=CC(=O)C=C[C@]4(C)[C@H]3[C@@H](O)C[C@@]12C,inactive
4,CCCCCC(N)=O,inactive
5,C#CCN(C)Cc1ccccc1,inactive
6,O=C(O)c1cc(O)c(O)c(O)c1,inactive
7,OC[C@H]1O[C@@](CO)(O[C@H]2O[C@H](CO)[C@@H](O)[C@H](O)[C@H]2O)[C@@H](O)[C@@H]1O,inactive
8,O=c1[nH]c(=O)n([C@H]2C[C@H](O)[C@@H](CO)O2)cc1Br,inactive
9,CC(c1cc2ccccc2s1)N(O)C(N)=O (stereo not given),inactive

# Target: Cytochrome P450 2D6 (Homo sapiens) (UniProt P10635)
# Experiment: Cytochrome P450 Family 2 Subfamily D Member 6 (CYP2D6) small molecule antagonists: luciferase reporter qHTS assay (AID 1671196); further: nearly all actives have a fitted effect of over 50% in size; further: potency means the concentration at half of the fitted maximal effect
# Details: P450-Glo CYP2D6 enzyme assay, luciferin luminescence, 1 h; series mostly up to 115 µM
# Method in brief: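 Read-out is luminescence from luciferin formed by CYP2D6 turnover of a proluciferin substrate, recorded as relative luminescence units. Reactions ran 1 h at room temperature after NADPH regeneration solution was added.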
# Sequence of Cytochrome P450 2D6 (Homo sapiens) (P10635 whole entry, looked up): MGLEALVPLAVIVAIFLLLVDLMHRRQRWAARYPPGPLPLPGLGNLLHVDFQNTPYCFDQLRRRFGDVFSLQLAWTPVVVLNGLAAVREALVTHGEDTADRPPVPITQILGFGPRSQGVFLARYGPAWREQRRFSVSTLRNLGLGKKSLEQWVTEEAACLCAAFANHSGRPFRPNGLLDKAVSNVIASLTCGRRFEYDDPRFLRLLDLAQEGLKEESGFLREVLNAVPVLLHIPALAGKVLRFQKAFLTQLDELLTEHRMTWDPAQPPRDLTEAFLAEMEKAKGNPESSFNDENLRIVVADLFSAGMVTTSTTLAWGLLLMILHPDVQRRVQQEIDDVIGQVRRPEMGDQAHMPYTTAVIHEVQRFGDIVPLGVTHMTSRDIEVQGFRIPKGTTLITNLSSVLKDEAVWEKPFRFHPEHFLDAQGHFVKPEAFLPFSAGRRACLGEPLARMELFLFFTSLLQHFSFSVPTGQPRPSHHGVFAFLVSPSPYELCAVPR
row,SMILES,Potency
1,O=c1[nH]c(=O)n([C@H]2CCCO2)cc1F,inactive
2,C=CCNC(N)=S,61.9 µM (active) and inactive
3,c1ccc2c(c1)ccc1ccccc12,inactive
4,CC(=O)OCC(=O)[C@@]12N=C(C)O[C@@H]1C[C@H]1[C@@H]3CCC4=CC(=O)C=C[C@]4(C)[C@H]3[C@@H](O)C[C@@]12C,inactive
5,Cc1ccc2oc(=O)ccc2c1,inactive
6,CCC(O)OC(O)CC (stereo not given),36 µM (active) and inactive
7,O=C(O)c1ccc(C(=O)O)cc1,inactive
8,CCCCCCCCCCCCc1ccccc1,inactive
9,CCCCCC1=CCCC1=O,inactive
10,CCCCC(CC)COC(=O)CCCCC(=O)OCC(CC)CCCC (stereo not given),inactive
11,CCCCCC(N)=O,inactive
12,CC(=O)c1ccccc1,inactive
13,CSCCC=O,inactive
14,Cc1ccc(N(C)C)cc1,inactive and 35.6 µM (active)
15,CCCCCCCC(=O)OC,inactive
16,CCc1cccc(C)c1N,inactive
17,OCC(CO)(CBr)CBr,inactive
18,CC[C@H](C)C(=O)O[C@H]1C[C@@H](C)C=C2C=C[C@H](C)[C@H](CC[C@@H]3C[C@@H](O)CC(=O)O3)[C@H]21,36.1 µM (active) and inactive

row,SMILES,Potency
1,CN(C)CCCN,inactive
2,O=S1(=O)CC=CC1,inactive
3,CC(C)(C)[C@@H](O)[C@@H](Cc1ccc(Cl)cc1)n1cncn1,71 µM (active)
4,C[Si](O[Si](C)(C)C)O[Si](C)(C)C,inactive
5,CCCCCC/C(C=O)=C\c1ccccc1,inactive
6,CCCCCCCCCCCCCCO,inactive
7,Nc1cc([N+](=O)[O-])ccc1O,inactive
8,O=C(O)c1cc(O)c(O)c(O)c1,inactive
9,O=C(O)c1ccc2c(c1)C(=O)OC2=O,inactive
10,O=C(Oc1ccccc1)c1ccccc1,inactive
11,OC[C@H]1O[C@@](CO)(O[C@H]2O[C@H](CO)[C@@H](O)[C@H](O)[C@H]2O)[C@@H](O)[C@@H]1O,inactive
12,O=c1[nH]c(=O)n([C@H]2C[C@H](O)[C@@H](CO)O2)cc1Br,inactive
13,CC(=O)CC(=O)Nc1ccccc1C,inactive
14,Fc1ccc(Br)cc1,inactive
15,CC(c1cc2ccccc2s1)N(O)C(N)=O (stereo not given),inactive
16,C=CCOC(=O)c1ccccc1C(=O)OCC=C,inactive
17,CC1CCC(C(C)C)C(O)C1 (stereo not given),inactive
18,Cc1cccnc1,inactive
